# Experimental data taken from PubChem BioAssay AID493085 (Broad Institute, 2011).
# About 360 (15%) of roughly 2,400 compounds were called active. Another 5% or so got no clear call; they are omitted.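 Rule for the calls: active = falling-signal curve with half-maximal concentration at or below ten times the top tested dose; inconclusive = flat fit at 30 to 70% inhibition, or poor fit; inactive = signal rise, flat within 30%, or potency beyond limit.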 A selection follows. Results with a measured potency or affinity are listed apart.
# Assay: dox-induced RFP signal loss in R4-3T3 cells – cell-based, NIH3T3 R4, HSE-GFP and Tet-On RFP, cherry-pick, set 3, dose response (AID 493085);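 note: cells heat shocked 2 h at 42 °C with doxycycline to induce reporters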
# Conditions: NIH3T3 R4 HSE-GFP/Tet-RFP reporter, fluorescence, 48 h; series mostly up to 19.5 µM
row,Structure (SMILES),outcome
1,C=CCOCCN(CCOCC=C)C1=NS(=O)(=O)c2ccccc21,inactive
2,NS(=O)(=O)c1ccc(CCNCC#Cc2ccccc2)cc1,inactive
3,Cc1cc(OCC(=O)NCCc2ccc(S(N)(=O)=O)cc2)c2c(C)cc(=O)oc2c1,inactive
4,CCn1cc(C(=O)NCCCN2CC(C)CC(C)C2)c(=O)c2cc(S(=O)(=O)N(C)C)ccc21 (centres undefined),inactive
5,O=C(N1CCOCC1)C12CCC3CC(CC(C3)C1)C2,inactive
6,CCCS(=O)(=O)c1cnc(C2COc3ccccc3O2)nc1N (centres undefined),inactive
7,C=CCn1c(C)nnc1SCC(=O)Nc1nc(C)c(C(=O)N(C)C)s1,inactive
8,O=C1CC(N2CCCCC2)C(=O)N1c1ccccc1 (centres undefined),inactive
9,Cc1ccc(-n2nc3c(=O)n(CCCC(=O)N4CCC(C(N)=O)CC4)nc(C)c3c2C)cc1,inactive
10,O=S(=O)(Nc1ccc2c(c1)OCCO2)c1cccs1,inactive
11,CC1C(=O)C(C)C(c2ccco2)NC1c1ccco1 (centres undefined),inactive
12,Nc1nc2n(c1C(=O)c1ccccc1)CCC2,inactive
13,COc1ccc(N2CCN(CC(O)COCCOc3ccc(Br)cc3)CC2)cc1 (centres undefined),inactive
14,CC(C)(C)c1ccc(-c2nnc3sc(-c4ccccn4)nn23)cc1,inactive
15,Cn1c(C(=O)O)c(CC(=O)Nc2ccc3c(c2)OCCO3)c2ccccc21,inactive
16,CCCS(=O)(=O)N1CCCC(C(=O)N2CCC(Cc3ccccc3)CC2)C1 (centres undefined),inactive
17,CC(=O)Nc1ccc(-c2nnn(CC(=O)Nc3ccc4c(c3)OCO4)n2)cc1Cl,inactive
18,O=C1Cc2ccccc2C(=O)N1c1cccc(Cl)c1,inactive
19,CC(C)CNC(=O)C1CCN(Cc2ccc(OCc3ccccc3)cc2)CC1,inactive
20,COc1cc(NC(=O)c2cc3cccc(OC)c3o2)cc(C(=O)Nc2cccc(C(F)(F)F)c2)c1,inactive
21,CN(CC(=O)Nc1cccc(F)c1)CC(=O)Nc1cccc(S(N)(=O)=O)c1,inactive

row,Structure (SMILES),outcome
1,COc1ccc(S(=O)(=O)Nc2ccccc2C(=O)N2CCOCC2)cc1Cl,inactive
2,COc1ccc(CN(C)C(=O)c2cc(S(=O)(=O)N3CCOCC3)ccc2N2CCCC2)cc1,inactive
3,Cc1noc(NS(=O)(=O)c2ccc(N3Cc4ccccc4C3=O)cc2)c1C,inactive
4,CCCCN1C=CC(=C2C(=O)c3ccccc3C2=O)C=C1,inactive
5,Fc1ccccc1NC(=S)Nc1ccc(CN2CCOCC2)cc1,inactive
6,COC(=O)C1CCN(C(=O)c2sc3nc(-c4ccccc4)cn3c2C)CC1,inactive
7,CCOC(=O)c1sc2nc3c(cc2c1N)COC(C(C)C)C3 (centres undefined),inactive
8,CCOC(=O)c1n[nH]c(=O)c2ccccc12,inactive
9,CCCn1c(SCC(=O)c2c(C)[nH]c(C)c2C(=O)OCC)nc2ccccc21,inactive
10,Cc1cccc(Nc2nc(-c3ccc4c(c3)OCCO4)cs2)c1,inactive
11,COc1cccc(-n2nnc3c(=O)n(Cc4ccccc4Cl)cnc32)c1,inactive
12,Nc1nc(Cl)nc(N(c2ccccc2)c2ccccc2)n1,inactive
13,CCOC(=O)Cn1c(CCC(=O)O)ccc1-c1ccc(F)cc1,inactive
14,COc1ccc(S(=O)(=O)/C(C#N)=C/Nc2cccc(OC)c2)cc1,inactive
15,O=S(=O)(Nc1ccncc1)c1ccc(Cl)cc1,inactive
16,NC(=O)c1nsc(C(=O)N(c2cccc(F)c2)C(C(=O)NC2CCCC2)c2ccco2)c1N (centres undefined),inactive
17,COc1ccc(C(=O)N2CCN=C2SCc2cccnc2)cc1OC,inactive
18,CCN(C(=O)c1ccc2c(SCC(=O)O)c3c(nc2c1)CCC3)c1cc(Cl)ccc1OC,inactive
19,CC(/C=N\NC(=O)c1cc(C)oc1C)=C\c1ccccc1,inactive
20,CCN(CC)C(=O)COC(=O)c1ccc(C)c(NC(=O)c2ccco2)c1,inactive
21,CN1CCN(C(=O)/C(=C\c2cccs2)NC(=O)c2ccco2)CC1,inactive

row,Structure (SMILES),outcome
1,Cc1ccc(N(Cc2cc3ccc(C)cc3[nH]c2=O)C(=O)c2cccs2)cc1,inactive
2,CCOC(=O)N1CCC(Nc2ncnc3c2cnn3-c2ccc(Cl)cc2)CC1,inactive
3,CC1CCCN(c2ncnc3c2cnn3-c2ccc(Cl)cc2)C1 (centres undefined),inactive
4,c1ccc2c(Nc3nc(-c4ccncc4)nc4ccccc34)cccc2c1,inactive
5,COc1cc(CCCN2CCNC[C@@H]2Cc2ccc(O)cc2)cc(OC)c1OC,inactive
6,O=C(COC(=O)c1ccccc1-n1cnnn1)c1ccc(F)cc1,inactive
7,COc1cccc(-n2c(N)c(-c3nc4ccccc4[nH]3)sc2=S)c1,inactive
8,COc1ccc(CC(=O)Nc2cc(C)on2)cc1,inactive
9,COc1ccc(/C=C/C(=O)NC(=S)NCCc2ccc(OC)c(OC)c2)cc1,inactive
10,COc1ccc(Nc2nc(Nc3ccc(OC)cc3)nc(-n3[nH]c(=O)c(C)c3C)n2)cc1,inactive
11,COc1ccccc1C(O)(C(=O)N(NC(C)=O)c1ccccc1)c1ccccc1OC,inactive
12,Cc1cccc(-c2nnc(NC(=O)c3cccs3)s2)c1,inactive
13,Cc1c(C(=O)Nc2ccc(F)cc2)sc2ncn(CC(=O)N3CCCCC3)c(=O)c12,inactive
14,O=C(Nc1cccc(S(=O)(=O)N2CCOCC2)c1)c1ccccn1,inactive
15,O=[N+]([O-])c1cccc(-c2nnc(-c3ccccc3)o2)c1,inactive
16,O=[N+]([O-])c1ccc(NCCOc2ccccc2Cl)nc1,inactive
17,O=C(c1cccs1)n1nc(-c2ccco2)nc1SCc1ccccc1,inactive
18,NNC(=O)c1ccc(O)cc1O,inactive
19,COc1cc(=O)[nH]c(SCC(=O)Nc2nc3c(s2)CCCC3)n1,inactive
20,CN(C)CCNC(=O)c1cc2c(s1)-c1ccc(Cl)cc1SC2,inactive
21,CCCCC(=O)Nc1cccc(NC(=O)c2cccc(Br)c2)c1,inactive

row,Structure (SMILES),outcome
1,O=C(Nc1nc(-c2cccs2)cs1)c1ccc(Cl)s1,inactive
2,Cc1ccc(-c2csc(NC(=O)c3ccc(S(=O)(=O)N4CCc5ccccc54)cc3)n2)cc1,inactive
3,O=C(Nc1nncs1)c1ccc(F)c(S(=O)(=O)N2CCCCC2)c1,inactive
4,COc1cc2c(cc1OC)C(C(=O)NC1CC1)C1c3ccccc3CCN1C2=O (centres undefined),inactive
5,NC(=S)N/N=C/c1cc([N+](=O)[O-])ccc1OCCOc1ccccc1,inactive
6,CCC(C)c1ccc(OCc2ccc(C(=O)O)o2)cc1 (centres undefined),inactive
7,NS(=O)(=O)c1cccc(NC(=O)CNC(=O)CC23CC4CC(CC(C4)C2)C3)c1,inactive
8,CCOc1ccccc1C(=O)Nc1ccc(NC(=O)c2ccccc2)cc1,inactive
9,Cc1cc(C(=O)COC(=O)c2ccco2)c(C)n1Cc1ccco1,inactive
10,C=CCOc1ccn(C)c(=O)n1,inactive
11,O=C1OC2(CCCCC2)OC(=O)C1=CNc1nccs1,inactive
12,Cc1ccc(C)c(N2CCN(CCN3CCCCC3)CC2)c1,inactive
13,Oc1ccccc1-c1nnc(-c2ccc(C(F)(F)F)cc2)o1,inactive
14,COC(=O)C1=C(C)Nc2c(c(=O)n(C)c(=O)n2C)C1c1cccc(O)c1 (centres undefined),inactive
15,CCC(=O)N1C(C(=O)N2CCCC2)CSC1c1ccc(OC)cc1 (centres undefined),inactive
16,CNC(=O)Cn1nc(C)c2ccccc2c1=O,inactive
17,O=C(CNC(=O)C12CC3CC(CC(C3)C1)C2)NCc1ccccc1,inactive
18,Cc1cc(C)cc(N(CC(=O)Nc2ccc(Br)cc2)S(=O)(=O)c2c(C)[nH]c(=O)[nH]c2=O)c1,inactive
19,CCOc1ccccc1Nc1nnc(SCc2nnc(-c3cc(OC)c(OC)c(OC)c3)o2)s1,inactive
20,COc1ccc(-n2c(-c3cccc(OC)c3)nc(=S)c3c2CCCC3)cc1,inactive
21,COc1ccc(N2C(=O)C(C)(C)C2c2c(O)ccc3ccccc23)cc1 (centres undefined),inactive
